Results on nine molecules are retold here after PubChem BioAssay (EPA / NIEHS).

The structures appear in SMILES notation. Records with an inconclusive call do not appear. Calls of active or inactive are those of the source. How the source made its calls: active means hit-call score of the fitted dose curve at least 0.9, where 1 is the maximum; inconclusive means response in the unintended direction; inactive means score below 0.9.

Assay [1] deals with Muscarinic acetylcholine receptor M1 (Homo sapiens) (UniProt P11229). In words: NVS_GPCR_hM1: NovaScreen (NVS) G Protein-Coupled Receptor Assay for human Muscarinic, M1 Receptor (AID 2283270). The method, boiled down:
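Cell-free radioligand displacement using membrane protein extracted from CHO cells, read by filter-based scintillation counting 1 h after dosing. Loss of bound signal fitted versus DMSO; primary screen single concentration 25 uM in duplicate, actives followed by concentration series.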

In assay [2] the target is Muscarinic acetylcholine receptor M3 (Homo sapiens) (UniProt P20309). As to the kind of experiment: NVS_GPCR_hM3: NovaScreen (NVS) G Protein-Coupled Receptor Assay for human Muscarinic, M3 Receptor (AID 2283272). The essentials: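 Radioligand displacement binding on human M3 receptor in CHO-derived membranes, 1 h incubation, filter-based scintillation counting. Primary screen in duplicate at 25 uM; actives followed up in concentration series; loss of signal versus DMSO.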
Muscarinic acetylcholine receptor M3 (Homo sapiens), sequence (P20309 whole entry, looked up): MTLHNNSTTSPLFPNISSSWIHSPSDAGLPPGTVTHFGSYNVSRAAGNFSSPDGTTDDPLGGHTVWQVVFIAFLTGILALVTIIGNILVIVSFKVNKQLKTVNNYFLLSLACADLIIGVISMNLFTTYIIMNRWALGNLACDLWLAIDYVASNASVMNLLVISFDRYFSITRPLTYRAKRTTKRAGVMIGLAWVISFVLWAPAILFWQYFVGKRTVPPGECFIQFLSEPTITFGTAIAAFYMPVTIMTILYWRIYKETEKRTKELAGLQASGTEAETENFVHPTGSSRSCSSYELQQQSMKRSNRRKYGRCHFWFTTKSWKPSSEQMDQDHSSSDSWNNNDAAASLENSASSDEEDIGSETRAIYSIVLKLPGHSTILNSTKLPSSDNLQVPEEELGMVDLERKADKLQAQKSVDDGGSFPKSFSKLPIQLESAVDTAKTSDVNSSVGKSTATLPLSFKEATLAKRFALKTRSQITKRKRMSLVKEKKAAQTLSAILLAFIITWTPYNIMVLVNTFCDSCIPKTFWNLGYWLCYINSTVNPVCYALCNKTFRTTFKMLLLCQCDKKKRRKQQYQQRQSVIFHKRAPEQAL

Assay [3] addresses Muscarinic acetylcholine receptor M2 (Homo sapiens) (UniProt P08172). In words: NVS_GPCR_hM2: NovaScreen (NVS) G Protein-Coupled Receptor Assay for human Muscarinic, M2 Receptor (AID 2283273). The essentials: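 Cell-free radioligand binding using membranes from CHO cells expressing the receptor; filter-based scintillation counting after 1 hour of compound exposure. Loss of specific binding relative to DMSO baseline; primary screen at 25 uM in duplicate, actives then run in concentration series.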

In assay [4] the target is Muscarinic acetylcholine receptor M5 (Homo sapiens) (UniProt P08912). In words: NVS_GPCR_hM5: NovaScreen (NVS) G Protein-Coupled Receptor Assay for human Muscarinic, M5 Receptor (AID 2283275). The method, boiled down: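 Radioligand displacement on CHO-derived membrane preparations, 1 h, filter-based scintillation counting. Single-concentration duplicate screen at 25 uM; hits (e.g. 30% inhibition) retested in singleton concentration-response up to 50 uM. Loss of binding fitted versus DMSO.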
Muscarinic acetylcholine receptor M5 (Homo sapiens), sequence (P08912 whole entry, looked up): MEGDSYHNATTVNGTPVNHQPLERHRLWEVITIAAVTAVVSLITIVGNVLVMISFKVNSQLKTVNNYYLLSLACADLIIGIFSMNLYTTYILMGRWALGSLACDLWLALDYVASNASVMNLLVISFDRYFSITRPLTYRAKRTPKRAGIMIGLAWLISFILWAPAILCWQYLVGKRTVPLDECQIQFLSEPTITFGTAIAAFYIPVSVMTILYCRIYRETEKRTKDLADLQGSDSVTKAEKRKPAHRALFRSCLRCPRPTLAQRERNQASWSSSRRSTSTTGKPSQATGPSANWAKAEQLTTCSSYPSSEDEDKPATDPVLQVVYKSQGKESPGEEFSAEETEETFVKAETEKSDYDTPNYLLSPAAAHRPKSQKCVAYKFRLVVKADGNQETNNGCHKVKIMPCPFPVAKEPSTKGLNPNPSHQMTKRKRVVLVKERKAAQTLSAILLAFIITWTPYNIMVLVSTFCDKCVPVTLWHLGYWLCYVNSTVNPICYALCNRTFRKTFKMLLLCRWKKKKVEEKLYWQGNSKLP

Assay [5] deals with human Leukotriene B4 Receptor 1 (LTB4-BLT1), LTB4R (gene 1241) (UniProt Q15722). In words: NVS_GPCR_hLTB4_BLT1: NovaScreen (NVS) G Protein-Coupled Receptor Assay for human Leukotriene B4 Receptor 1 (LTB4-BLT1) (AID 2283271). The method, boiled down:
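Radioligand displacement binding on receptor extracted from human neutrophils, cell-free, 1 h after dosing; filter-based scintillation counting. Primary screen in duplicate at 25 uM, actives retested in concentration-response up to 50 uM; loss of signal versus DMSO.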

Assay [6] concerns the target human Adrenergic, Beta 3 Receptor (Adrb3), ADRB3 (gene 155) (UniProt P13945). As to the kind of experiment: NVS_GPCR_hAdrb3: NovaScreen (NVS) G Protein-Coupled Receptor Assay for human Adrenergic, Beta 3 Receptor (Adrb3) (AID 2283262). The essentials:
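Membranes from SK-N-MC cells pretreated with isoproterenol and 8-bromo-cAMP were used in a radioligand competitive displacement binding assay. Binding was read by filter-based scintillation counting 1 hour after dosing. Primary screening was in duplicate at 25 uM, with concentration series in follow-up.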

For assay [7], the target named is human Dopamine Receptor D4.4 (DRD4.4), DRD4 (gene 1815) (UniProt P21917). In words: NVS_GPCR_hDRD4.4: NovaScreen (NVS) G Protein-Coupled Receptor Assay for human Dopamine Receptor D4.4 (DRD4.4) (AID 2283264). The method, boiled down:
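Radioligand displacement on human DRD4.4 from CHO-derived membranes, 1 hour incubation, bound counts read by filtration and scintillation. Primary screen in duplicate at 25 uM; actives followed up in concentration series.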

The target of assay [8] is human Endothelin Receptor Type A (ETA), EDNRA (gene 1909) (UniProt P25101). In words: NVS_GPCR_hETA: NovaScreen (NVS) G Protein-Coupled Receptor Assay for human Endothelin Receptor Type A (ETA) (AID 2283265). The essentials:
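Cell-free radioligand displacement using SH-SY5Y-derived protein, 3 h incubation, filter-based scintillation counting. Primary screen in duplicate at 25 uM; actives then run in concentration-response up to 50 uM; loss of binding fitted versus DMSO.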

In assay [9] the target is human Dopamine Receptor D2 (DRD2), DRD2 (gene 1813) (UniProt P14416). As to the kind of experiment: NVS_GPCR_hDRD2s: NovaScreen (NVS) G Protein-Coupled Receptor Assay for human Dopamine Receptor D2 (DRD2) (AID 2283266). The method, boiled down:
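Radioligand displacement used human DRD2 membranes extracted from CHO cells and was read by filter-based scintillation counting after 1.5 hours. Primary screening was in duplicate at 25 uM. Loss of signal versus DMSO was fitted, with concentration series in follow-up.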

Assay [10] deals with human Histamine 1 Receptor (H1), HRH1 (gene 3269) (UniProt P35367). As to the kind of experiment: NVS_GPCR_hH1: NovaScreen (NVS) G Protein-Coupled Receptor Assay for human Histamine 1 Receptor (H1) (AID 2283268). The method, boiled down: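 Cell-free radioligand displacement at human H1 receptor, 1 h, filter scintillation counting; primary screen 25 uM in duplicate, hits in concentration series; loss of binding fitted vs DMSO.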
human Histamine 1 Receptor (H1), HRH1 (gene 3269), sequence (P35367 whole entry, looked up): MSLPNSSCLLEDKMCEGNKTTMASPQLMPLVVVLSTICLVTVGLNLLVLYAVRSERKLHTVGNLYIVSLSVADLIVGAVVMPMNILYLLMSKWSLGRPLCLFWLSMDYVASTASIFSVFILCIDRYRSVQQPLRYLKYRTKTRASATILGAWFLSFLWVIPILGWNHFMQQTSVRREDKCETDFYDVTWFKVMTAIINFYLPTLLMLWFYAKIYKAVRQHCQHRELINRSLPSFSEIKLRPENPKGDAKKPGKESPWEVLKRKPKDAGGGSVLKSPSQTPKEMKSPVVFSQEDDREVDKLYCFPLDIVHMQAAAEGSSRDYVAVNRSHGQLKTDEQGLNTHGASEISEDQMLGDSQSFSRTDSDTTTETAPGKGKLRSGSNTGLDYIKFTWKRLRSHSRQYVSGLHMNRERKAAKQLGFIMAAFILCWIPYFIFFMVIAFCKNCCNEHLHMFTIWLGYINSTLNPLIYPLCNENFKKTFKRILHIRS

Assay [11] deals with D(1A) dopamine receptor (Homo sapiens) (UniProt P21728). As to the kind of experiment: NVS_GPCR_hDRD1: NovaScreen (NVS) G Protein-Coupled Receptor Assay for human Dopamine Receptor D1 (DRD1) (AID 2283269). The essentials: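 Cell-free competition with radioligand, filter-trapped and scintillation-counted 1 h post-dose, using HEK293-derived human D1 preparation. Duplicate single-point testing at 25 uM first, then concentration series for actives; DMSO served as baseline, loss-of-signal scored.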
D(1A) dopamine receptor (Homo sapiens), sequence (P21728 whole entry, looked up): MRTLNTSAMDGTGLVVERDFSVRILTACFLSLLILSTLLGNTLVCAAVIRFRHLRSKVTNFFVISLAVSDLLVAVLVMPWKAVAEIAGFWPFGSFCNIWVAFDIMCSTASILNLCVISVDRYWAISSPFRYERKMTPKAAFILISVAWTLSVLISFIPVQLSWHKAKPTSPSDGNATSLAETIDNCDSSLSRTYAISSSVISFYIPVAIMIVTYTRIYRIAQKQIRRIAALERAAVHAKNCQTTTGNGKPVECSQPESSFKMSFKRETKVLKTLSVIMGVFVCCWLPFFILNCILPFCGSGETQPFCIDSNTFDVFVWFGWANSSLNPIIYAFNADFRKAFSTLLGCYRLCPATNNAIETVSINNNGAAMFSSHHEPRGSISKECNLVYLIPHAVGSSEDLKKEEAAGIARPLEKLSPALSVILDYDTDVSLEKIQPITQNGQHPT

Assay [12] deals with human Neurokinin, NK2 Receptor, TACR2 (gene 6865) (UniProt P21452). As to the kind of experiment: NVS_GPCR_hNK2: NovaScreen (NVS) G Protein-Coupled Receptor Assay for human Neurokinin, NK2 Receptor (AID 2283278).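 Further: actives reduce bound radioligand signal relative to DMSO baseline.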 The method, boiled down: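 Cell-free radioligand binding using receptor protein extracted from CHO cells; readings taken 4 hours after chemical dosing by filter-based scintillation counting. Primary screen ran single concentration (25 uM) in duplicate; actives followed up in concentration series, loss-of-signal versus DMSO baseline.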
human Neurokinin, NK2 Receptor, TACR2 (gene 6865), sequence (P21452 whole entry, looked up): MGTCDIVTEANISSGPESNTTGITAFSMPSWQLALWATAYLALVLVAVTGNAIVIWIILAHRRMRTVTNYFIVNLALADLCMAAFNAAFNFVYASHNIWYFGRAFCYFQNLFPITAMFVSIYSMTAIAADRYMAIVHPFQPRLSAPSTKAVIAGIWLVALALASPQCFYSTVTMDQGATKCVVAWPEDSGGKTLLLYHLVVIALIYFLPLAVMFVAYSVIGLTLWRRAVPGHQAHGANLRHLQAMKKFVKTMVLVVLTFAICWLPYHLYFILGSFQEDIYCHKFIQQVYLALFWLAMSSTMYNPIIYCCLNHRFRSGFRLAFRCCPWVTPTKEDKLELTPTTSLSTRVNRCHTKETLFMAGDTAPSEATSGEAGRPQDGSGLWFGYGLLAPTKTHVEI

The target in assay [13] is Type-1 angiotensin II receptor (Homo sapiens) (UniProt P30556). In words: NVS_GPCR_hAT1: NovaScreen (NVS) G Protein-Coupled Receptor Assay for human Angiotensin II receptor type 1 (AT1) (AID 2283263). The essentials:
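Membranes from KAN-TS cells; radioligand competitive displacement, 3 h, filtration and scintillation counting. Single-point duplicate screen at 25 uM, then concentration-response up to 50 uM for hits; loss of signal fitted versus DMSO.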

For assay [14], the target named is human Opioid Receptor Delta 1 (Opiate D1), OPRD1 (gene 4985) (UniProt P41143). As to the kind of experiment: NVS_GPCR_hOpiate_D1: NovaScreen (NVS) G Protein-Coupled Receptor Assay for human Opioid Receptor Delta 1 (Opiate D1) (AID 2283280). The method, boiled down:
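Radioligand displacement on membranes from CHO cells expressing the receptor, read by filter scintillation counting 1 h after dosing. Duplicate single-point screen at 25 uM, then concentration series for actives; loss of signal versus DMSO.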

For assay [15], the target named is human Thromboxane A2 Receptor (TXA2), TBXA2R (gene 6915) (UniProt P21731). In words: NVS_GPCR_hTXA2: NovaScreen (NVS) G Protein-Coupled Receptor Assay for human Thromboxane A2 Receptor (TXA2) (AID 2283282).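 Further: actives reduce bound radioligand signal relative to DMSO baseline.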 The essentials:
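Screening ran at 25 uM in duplicate, with concentration series for confirmed actives. Each test measures radioligand binding to human platelet protein after 1 h, cell-free, using filter-based scintillation detection of signal loss relative to DMSO.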

human Dopamine Receptor D4.4 (DRD4.4), DRD4 (gene 1815), sequence (P21917 whole entry, looked up): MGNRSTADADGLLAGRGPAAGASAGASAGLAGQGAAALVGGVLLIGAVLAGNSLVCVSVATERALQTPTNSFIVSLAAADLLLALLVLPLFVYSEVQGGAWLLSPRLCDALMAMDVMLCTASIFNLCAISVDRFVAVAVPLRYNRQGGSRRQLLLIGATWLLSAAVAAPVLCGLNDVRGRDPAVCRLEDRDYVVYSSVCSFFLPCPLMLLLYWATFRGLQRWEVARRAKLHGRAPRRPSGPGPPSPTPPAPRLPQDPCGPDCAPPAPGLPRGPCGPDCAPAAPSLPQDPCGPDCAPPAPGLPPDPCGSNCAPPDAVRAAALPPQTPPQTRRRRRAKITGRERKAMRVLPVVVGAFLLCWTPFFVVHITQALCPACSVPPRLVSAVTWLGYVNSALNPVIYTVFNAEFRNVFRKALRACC
human Opioid Receptor Delta 1 (Opiate D1), OPRD1 (gene 4985), sequence (P41143 whole entry, looked up): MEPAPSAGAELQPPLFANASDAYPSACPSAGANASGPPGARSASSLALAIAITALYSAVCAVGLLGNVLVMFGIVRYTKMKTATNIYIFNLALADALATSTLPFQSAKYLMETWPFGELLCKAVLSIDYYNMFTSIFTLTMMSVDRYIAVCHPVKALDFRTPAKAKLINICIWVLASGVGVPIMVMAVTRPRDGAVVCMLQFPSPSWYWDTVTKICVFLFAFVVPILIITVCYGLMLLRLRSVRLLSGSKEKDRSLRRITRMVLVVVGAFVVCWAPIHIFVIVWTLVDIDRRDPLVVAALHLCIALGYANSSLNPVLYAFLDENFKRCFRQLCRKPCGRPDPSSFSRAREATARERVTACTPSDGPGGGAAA
human Dopamine Receptor D2 (DRD2), DRD2 (gene 1813), sequence (P14416 whole entry, looked up): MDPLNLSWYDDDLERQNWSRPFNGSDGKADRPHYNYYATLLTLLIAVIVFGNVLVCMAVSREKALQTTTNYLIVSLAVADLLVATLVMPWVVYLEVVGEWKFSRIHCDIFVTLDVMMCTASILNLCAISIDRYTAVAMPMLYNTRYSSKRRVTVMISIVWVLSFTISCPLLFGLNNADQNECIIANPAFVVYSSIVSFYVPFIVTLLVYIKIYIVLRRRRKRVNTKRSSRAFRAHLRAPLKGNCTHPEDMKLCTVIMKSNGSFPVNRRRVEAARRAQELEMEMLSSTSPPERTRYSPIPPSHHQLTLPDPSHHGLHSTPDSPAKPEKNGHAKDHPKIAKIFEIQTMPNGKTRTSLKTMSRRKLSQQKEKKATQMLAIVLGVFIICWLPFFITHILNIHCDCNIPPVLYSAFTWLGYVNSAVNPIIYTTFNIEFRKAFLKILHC
human Leukotriene B4 Receptor 1 (LTB4-BLT1), LTB4R (gene 1241), sequence (Q15722 whole entry, looked up): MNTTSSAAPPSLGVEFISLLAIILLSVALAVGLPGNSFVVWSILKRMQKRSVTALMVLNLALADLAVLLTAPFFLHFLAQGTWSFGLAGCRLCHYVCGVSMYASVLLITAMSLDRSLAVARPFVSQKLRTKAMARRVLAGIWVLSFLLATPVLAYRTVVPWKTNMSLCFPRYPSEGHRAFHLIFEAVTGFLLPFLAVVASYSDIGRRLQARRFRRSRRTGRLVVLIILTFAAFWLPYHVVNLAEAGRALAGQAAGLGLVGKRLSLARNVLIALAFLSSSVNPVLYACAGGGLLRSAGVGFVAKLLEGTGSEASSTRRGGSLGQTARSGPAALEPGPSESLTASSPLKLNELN
Muscarinic acetylcholine receptor M1 (Homo sapiens), sequence (P11229 whole entry, looked up): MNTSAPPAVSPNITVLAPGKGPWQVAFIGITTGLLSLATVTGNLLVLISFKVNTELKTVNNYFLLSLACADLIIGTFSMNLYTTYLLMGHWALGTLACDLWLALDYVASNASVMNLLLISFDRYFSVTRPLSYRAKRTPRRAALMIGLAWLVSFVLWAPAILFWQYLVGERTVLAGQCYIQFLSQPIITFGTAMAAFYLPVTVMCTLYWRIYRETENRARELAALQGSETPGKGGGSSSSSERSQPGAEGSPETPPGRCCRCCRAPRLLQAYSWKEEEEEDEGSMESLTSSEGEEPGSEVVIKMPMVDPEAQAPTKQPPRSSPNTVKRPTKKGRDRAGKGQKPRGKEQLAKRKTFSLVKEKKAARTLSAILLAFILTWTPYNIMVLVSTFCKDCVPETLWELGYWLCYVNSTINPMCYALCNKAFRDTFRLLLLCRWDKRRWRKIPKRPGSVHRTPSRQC
human Adrenergic, Beta 3 Receptor (Adrb3), ADRB3 (gene 155), sequence (P13945 whole entry, looked up): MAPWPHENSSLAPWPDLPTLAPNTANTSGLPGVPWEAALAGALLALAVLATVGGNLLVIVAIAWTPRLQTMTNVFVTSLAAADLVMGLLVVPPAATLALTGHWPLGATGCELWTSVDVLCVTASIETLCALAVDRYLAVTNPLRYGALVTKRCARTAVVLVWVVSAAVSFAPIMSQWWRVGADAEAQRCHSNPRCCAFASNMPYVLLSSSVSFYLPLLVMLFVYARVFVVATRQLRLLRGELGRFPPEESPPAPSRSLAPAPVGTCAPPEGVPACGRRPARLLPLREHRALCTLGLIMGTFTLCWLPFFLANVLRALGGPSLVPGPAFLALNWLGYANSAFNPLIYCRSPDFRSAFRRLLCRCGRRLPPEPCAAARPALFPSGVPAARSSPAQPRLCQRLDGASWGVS

As to `CC[C@H]1CC[C@H](NCc2cc3c(cc2OC)[C@H]2C[C@H]2C(=O)N3C)[C@H](c2ccccc2)N1`, the AC50 is 1.47 µM (active) in assay [1], 12.3 µM (active) in assay [2], 0.835 µM (active) in assay [3] and 7.73 µM (active) in [4].
On to `Cc1ccc(S(=O)(=O)O)cc1C`, for which the call in [5] was inactive.
As for `CCOC(=O)COc1ccc2c(c1)CC(NCC(O)c1cccc(Cl)c1)CC2` (centres undefined), the half-maximal activity concentration (AC50) in assay [6] was 17.9 µM (active); in assay [7] it was 22.9 µM (active); in assay [9], 2.33 µM (active); in assay [10], 20.1 µM (active); in assay [11] it was 22.9 µM (active); in [1], 4.73 µM (active). Also, the AC50 in assay [2] was 3.78 µM (active); in assay [3], 3.68 µM (active); in assay [4], 3.75 µM (active); in [12], 21.7 µM (active). For the same molecule, the call in assay [8] was inactive.
Turning to `CCc1cc(SCc2sc(-c3ccc(C(F)(F)F)cc3)nc2CN2CCN(c3ccc(OC)cc3)CC2)ccc1OCC(=O)O`, the AC50 in assay [13] is 9.64 µM (active); in assay [7], 6.77 µM (active); in [9] it was 4.08 µM (active); in assay [10], 25 µM (active); in assay [11], 11.5 µM (active); in assay [5], 37.3 µM (active). The results for the AC50 in [4] and in assay [14] were 9.13 µM (active) and 7.88 µM (active), respectively.
As for `COc1cccc(-c2ccc(/C=C\CN3CCCCCC3)cc2Cl)c1`, the result in [6] and in assay [12] was inactive. Further, the AC50 in [7] is 10.2 µM (active); in assay [9], 8.5 µM (active); in [10], 11.1 µM (active); in assay [11], 12.6 µM (active); in [1], 5.57 µM (active); in assay [5] it was 14.5 µM (active). For the same molecule, the AC50 in [2] is 2.41 µM (active); in assay [3], 0.427 µM (active); in assay [4], 6.57 µM (active); in assay [14], 15.5 µM (active).
For the molecule `CCC(C)(C)C(=O)O[C@H]1C[C@@H](C)C=C2C=C[C@H](C)[C@H](CC[C@@H]3C[C@@H](O)CC(=O)O3)[C@H]21`, the result in assay [9], in assay [11], in assay [14] and in assay [15] was inactive.
With `CCn1nc(Cc2ccccc2)cc1C1CCN(C[C@H]2C[C@H](N(C)[C@@H](C(=O)O)C(C)C)C[C@@H]2c2cccc(F)c2)CC1`, the result in [6] and in [9] was inactive. Moreover, the AC50 in assay [12] was 20.8 µM (active).
With `CCCCCCc1ccc(O)cc1O`, the AC50 in assay [15] is 5.72 µM (active).
In the case of `Nc1ccc(Nc2ccccc2)cc1`, the AC50 in assay [8] was 6.53 µM (active); in [11], 17.6 µM (active); in assay [2], 25 µM (active); in assay [3] it was 25 µM (active). Moreover, the result in [4] was inactive.

For orientation: AC50 means the concentration giving half of the maximal activity seen.
